A selection: hits, their analogues and other compounds. The true share with any hit is near 5.5%.
RORg inh: qHTS for inhibitors of ROR gamma transcriptional activity | Nuclear receptor ROR-gamma (Mus musculus), P51450 | Drosophila S2 Gal4-RORgamma UAS-luciferase reporter, 20 h | Potency, µM (highest dose often 53.6 µM), for the others: at the top dose activity change, negative = inhibition, hits mostly inhibitors | actives 5.4% (n = 310,000) | AID 2551, 2010; note: % is set by controls: 0 for no effect and ±100 for the full control effect; nearly all actives have a fitted effect of over 60% in size
Target sequence (P51450 whole entry, looked up, the tested form may be a part): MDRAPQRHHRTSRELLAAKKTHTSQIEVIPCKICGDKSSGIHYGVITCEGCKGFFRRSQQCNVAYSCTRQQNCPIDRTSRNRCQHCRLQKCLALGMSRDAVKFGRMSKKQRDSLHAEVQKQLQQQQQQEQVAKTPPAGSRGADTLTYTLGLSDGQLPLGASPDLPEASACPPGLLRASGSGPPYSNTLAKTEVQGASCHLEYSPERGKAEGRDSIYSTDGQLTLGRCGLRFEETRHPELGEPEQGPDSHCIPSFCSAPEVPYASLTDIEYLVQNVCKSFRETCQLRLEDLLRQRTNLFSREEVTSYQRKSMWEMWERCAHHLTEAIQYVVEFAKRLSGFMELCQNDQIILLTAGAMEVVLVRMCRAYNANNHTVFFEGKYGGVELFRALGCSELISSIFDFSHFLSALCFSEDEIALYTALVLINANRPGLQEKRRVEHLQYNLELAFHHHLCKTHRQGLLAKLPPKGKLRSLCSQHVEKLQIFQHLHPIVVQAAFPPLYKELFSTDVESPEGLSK
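Luminescence from a UAS-regulated Photinus luciferase reporter in stably transfected Drosophila Schneider cells is measured; decreased signal marks ROR gamma inhibition. Fusion expression is induced by 700 uM copper sulfate for 20 hr.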
Mito fusion yeast: qHTS Assay for Small Molecule Inhibitors of Mitochondrial Division or Activators of Mitochondrial Fusion; S. cerevisiae fusion-defective mutant growth rescue, CellTiterGlo 48 h; actives 0.23% (n = 320,000); Potency, µM (highest dose often 46.1 µM), without a hit: at the top dose growth rescue (activation), usual class: activators; note: % of control where 0% means no effect; nearly all actives have a fitted effect of over 45% in size
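S. cerevisiae fusion-defective temperature-sensitive mutants (e.g. fzo1-1, mgm1-5) grown 48 h at 37C in YPEG (ethanol/glycerol non-fermentable) medium with 23 nl compound per well; growth rescue read as CellTiterGlo luminescence.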
Gal4-VP16 FLuc: VP16 counterscreen qHTS for inhibitors of ROR gamma transcriptional activity | Drosophila S2 Gal4-VP16 UAS-luciferase, luminescence, 20 h | actives 3.5% (n = 310,000) | Potency, µM (top dose mostly 53.6 µM), inactives show at the highest dose activity, negative = inhibition, hits mostly inhibitors;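 note: Gal4-VP16 expression switched on by copper sulfate through the metallothionein promoter; % is set by controls: 0 for no effect and ±100 for the full control effect; nearly all actives have a fitted effect of over 50% in size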
uPA surface inh: qHTS for Inhibitors of Cell Surface uPA Generation. actives 0.31% (n = 330,000). Potency, µM (doses to about 38.3 µM), without a hit: at the top dose activity change, negative = inhibition, hits mostly inhibitors. AID 540303, 2011. cell surface uPA generation assay, qHTS; active = well fitted inhibition curve with a large enough effect; inconclusive = small, poorly fitted or top-dose-only effect; inactive = no such curve, though single readings can be large or run the other way; tested in mouse RAW 264.7 cells; note: % is set by controls: 0 for no effect and ±100 for the full control effect; nearly all actives have a fitted effect of over 55% in size
BCR signal inh: qHTS Assay to Find Inhibitors of Chronic Active B-Cell Receptor Signaling; actives 0.05% (n = 340,000); AID 493014, 2011; ABC-DLBCL IkBa-CBG/CBR reporter, luminescence ratio, 4 h; Potency, µM (top dose mostly 46.1 µM), for inactives: at the top dose activity change, negative = inhibition, most hits filed as inhibitors; active = well fitted inhibition curve with a large enough effect in the signal ratio, with a control signal flat, not every such curve was filed as active; inconclusive = small, poorly fitted or top-dose-only effect, or effect the other way, or a change in a side signal; the % refers to the signal ratio;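 note: plate controls were basal doxycycline-induced cells for no effect and cells given 10 µM MG132 for full effect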
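Cell line TMD8 (human ABC DLBCL), stably expressing tet-inducible CBG68-IkBa fusion and CBR; IMDM/0.5% FBS; cpd up to 46 uM; dox induction, 4 h, 37C/5% CO2; dual luminescence; green/red ratio; MG132 control.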
a7 integrin act: qHTS for Activators of Integrin-Mediated Alleviation for Muscular Dystrophy. alpha7betagal myoblasts, beta-gal FDG fluorescence, 48 h. Potency, µM (doses to about 38.3 µM), for the others: at the highest dose activation, hits mostly activators. AID 624291, 2012. actives 0.064% (n = 350,000);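 note: 100% = response of the positive control SU9516; nearly all actives have a fitted effect of over 60% in size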
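alpha7betagal+/- myoblasts (passage 13, 250/well) treated 48 h at 37C with compounds at 1:260 dilution of DMSO stock. Lysed, then beta-galactosidase activity read as FDG fluorescence (ex 480/em 540) after 30 min, with pre-read for autofluorescence.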
* marks the source's active call; other numbers are inactive results; ? = inconclusive; . = not tested or not shown; [ ] = another dose, or the depositor's remark. Unless noted, calls come from the whole dose curve; as a rule, active = well fitted curve in the direction sought with a large enough effect; inconclusive = small, poorly fitted or top-dose-only effect, or another doubt; inactive = no such curve, though single readings can be large; an effect the other way counts as inactive or inconclusive. Potency is the fitted concentration of half-maximal effect.

SMILES	RORg inh	Mito fusion yeast	Gal4-VP16 FLuc	uPA surface inh	BCR signal inh	a7 integrin act
Cc1cc(C(=O)O)ccc1N/C=C1\CCCC(C)C1=O (centres undefined)	3.55µM*	4.7%	3.55µM*	-5.2%	?	7.1%
CC1=NN(C(=O)Cc2ccc([N+](=O)[O-])cc2)C(O)(C(F)(F)C(F)(F)F)C1 (centres undefined)	3.55µM*	4.5%	5.01µM*	-8.4%	?	10.7%
CC(=O)Nc1ncc(Cc2cccc(Cl)c2)s1	-19.8%	?	?	-1.0%	-14.8%	-39.2%
COc1ccc(C(=O)NCc2cccnc2)cc1Br	0.1%	-2.6%	-2.8%	-5.1%	17.9%	-5.6%
COc1ccc(CCNC(=O)C(=O)NCC(c2cccs2)S(=O)(=O)c2cccs2)cc1 (centres undefined)	.	.	.	.	-0.5%	.
O=C(NC(=S)NCCSc1ccccc1)c1cccnc1	12.6µM*	-20.8%	?	-1.9%	-7.6%	-3.5%
O=C(Nc1ccc(-c2cscn2)cc1)C1CCCN(Cc2ccccc2)C1 (centres undefined)	1.78µM*	5.5%	-21.3%	?	?	-25.9%
Cc1cc(N)n(Cc2cccs2)n1	-10.7%	5.0%	3.8%	2.8%	-0.5%	-16.9%
COc1cc(OC)cc(-c2nnc(Nc3nc4c(F)cccc4s3)o2)c1	0.708µM*	-1.0%	1.58µM*	-19.0%	-3.5%	10.2%
CN(C)c1ccc(C(=S)N2CCN(Cc3ccccc3)CC2)cc1	12.6µM*	-1.1%	-3.8%	4.2%	2.2%	-35.7%
CCOCCCNC(=S)NCCCNc1nc2ccc(C)cc2cc1C#N	6.31µM*	-14.2%	-2.2%[10 µM]	.	-18.7%	.
Cc1cc(C)n2[nH]c(=O)c(N=Nc3cccc(Cl)c3)c2n1	8.91µM*	6.3%	0.7%	6.2%	.	17.8%
Cc1ccc(-c2n[nH]c(=S)n2/N=C/c2ccc(C)s2)cc1	3.16µM*	-10.1%	7.08µM*	-3.5%	12.7%	7.8%
Cc1cccc(-c2nn(C(=S)Nc3ccccc3)cc2-c2ccnc3ccccc23)n1	?	.	-22.6%	.	.	.
CC(=O)Nc1cc(C(=O)NCc2ccccc2)ccc1Sc1ccc(C)cc1	.	.	.	.	-0.3%	.
Cc1n[nH]c(=S)n1/N=C/c1ccc(OCc2ccc(Cl)cc2)cc1	5.62µM*	-14.2%	-13.0%	0.3%	?	0.0%
Cc1ccc(-c2csc3ncnc(N4CCN(Cc5ccccc5)CC4)c23)cc1	?	-0.1%	-1.8%	5.4%	-0.2%	10.9%
CCOC(=O)[C@@H]1[C@H]2COc3cc(OC)ccc3[C@@H]2N2C(=O)N(c3cccc(Cl)c3)C(=O)[C@@]12C	11.2µM*	4.8%	5.1%	3.1%	-1.5%	-23.9%
CN(Cc1ccccc1)C(=O)COC(=O)c1ccc(Cl)cc1N	10.3%	1.9%	-1.4%	-8.9%	-9.3%	4.7%
Cc1cccc(-n2c(C)cc(/C=N/n3cnnc3)c2C)c1	?	0.2%	20µM*	-3.6%	-8.4%	0.7%
COC(=O)[C@@]1(Cc2ccccc2)[C@H]2c3cc(C(=O)N(C)C)n(Cc4cc(C)n(C)n4)c3C[C@H]2CN1C(=O)c1ccccc1	10.6%	.	-8.6%	.	.	.
Brc1ccc(CNc2nc3ccccc3n2CCN2CCCCC2)cc1	?	-10.6%	-22.5%	?	0.4%	-69.7%
COc1ccc(-c2cnnc(N/N=C/c3ccc(-c4ccc([N+](=O)[O-])cc4)o3)n2)cc1	-36.2%	9.6%	-5.9%	?	-4.1%	-37.5%
O=C(N/N=C/C=C/c1ccccc1)c1cccc(Br)c1	1µM*	-1.1%	5.01µM*	-13.0%	?	-44.1%
Cc1nn(-c2ccccc2)c(N)c1N=Nc1ccccc1	-37.7%	?	-6.4%	-8.1%	?	-26.3%
SMILES	RORg inh	Mito fusion yeast	Gal4-VP16 FLuc	uPA surface inh	BCR signal inh	a7 integrin act
COCCN(C(=S)Nc1cccc(C)c1)C(C)c1cccs1 (centres undefined)	11.2µM*	20.5%	?	-1.7%	-0.3%	-16.1%
COc1ccc(/C=N/Nc2ncccc2[N+](=O)[O-])c(OC)c1	?	-1.8%	?	-11.1%	?	7.1%
O=C(Cc1ccccc1)NC(=S)Nc1cc(C(F)(F)F)ccc1Cl	1.58µM*	-4.8%	-20.6%	10.4%	14.4%	-11.7%
Cc1ccc(C2c3[nH]c4ccccc4c3CCN2C(=O)Nc2ccc(C)c(C)c2)cc1 (centres undefined)	.	.	.	.	-0.7%	.
CCCCC[C@H](O)/C=C/C=C\CCCCCCCC(=O)O	-7.5%	.	-3.2%	.	.	.
O=C(Nc1ccccc1C(=O)Nc1nnc(C(F)(F)F)s1)c1ccccc1	4.47µM*	?	5.01µM*	-10.7%	?	-71.7%
COc1cccc(-n2nc(C#N)c(Cl)cc2=O)c1	3.55µM*	-17.8%	7.08µM*	-11.2%	?	-67.4%
COC(=O)c1ccc(NC(=S)NC(=O)c2cccnc2)cc1	?	-4.9%	?	-0.8%	-2.2%	31.0%
CCc1ccc(NC2=NCC(c3ccccc3)S2)cc1 (centres undefined)	8.91µM*	9.7%	?	0.8%	4.6%	-20.3%
C=CCn1c(COc2ccccc2)nnc1SCC(=O)N/N=C/c1cc(Cl)ccc1O	12.6µM*	0.7%	?	-2.2%	.	8.6%
C=CC(=O)Oc1ccc(N2Cc3ccccc3C2=O)cc1	.	.	.	5.01µM*	.	-60.4%
COc1ccc(CCn2c(-c3ccc(C(C)(C)C)cc3)n[nH]c2=S)cc1OC	3.16µM*	18.1%	-18.4%	-3.8%	0.7%	11.2%
CC1Oc2ccccc2C=C1/C=N/NC(=O)c1ccccc1O (centres undefined)	?	15.3%	?	?	?	1.3%
CC(C)(C)OC(=O)NCCCC[C@H](NC(=O)c1nc[nH]c1C(=O)N[C@@H](CCCCNC(=O)OC(C)(C)C)C(=O)OC(C)(C)C)C(=O)OC(C)(C)C	?	-15.4%	-9.0%	-1.9%	7.6%	-9.4%
Nc1nc2c(nc(Br)n2C2OC(CO)C(O)C2O)c(=O)[nH]1 (centres undefined)	1.5%	.	-0.7%	.	.	.
NNc1ccc(Cc2ccc(Cl)cc2Cl)nn1	3.55µM*	0.7%	?	-3.6%	?	-18.8%
CCOc1ccc(NC(=O)CN(C)C(=O)C2=COCCO2)cc1OCC	.	2.4%	.	-0.7%	-18.2%	25.4%
Cc1cc(/C=C2\NC(=S)N(C)C2=O)ccc1N1CCCC1	3.55µM*	-6.5%	?	-1.0%	6.4%	-11.7%
